# From PubChem BioAssay (Tox21)
# Values without a mark were called inactive. Where a call stands in place of a potency, no number is given. Calls of active or inactive are those of the source. Calls come from the whole dose curve.
# Assay: G protein-coupled receptor (GPCR) small molecule agonists, calcium flux assay: HEK293 wild type cell line counter screen (AID 1920065)
# Details: HEK293 WT calcium flux, fluorescence, agonist mode; series mostly up to 57.6 µM
# Excerpt: U.S. Tox21 Program National Center for Advancing Translational Sciences [NCATS] Division of Preclinical Innovation [DPI] U.S. Environmental Protection Agency [EPA] National Institutes of Environmental Health Sciences [NIEHS] National Toxicology Program [NTP] U.S. Food and Drug Administration [FDA] Assay overview: The increased intracellular calcium release that occurred upon G protein-coupled receptor (GPCR) activation led to the frequent use of calcium flux assays to detect GPCR activation. For the purpose of studying and screening compounds that may activate GPCR, receptor-overexpressing models were typically generated using Hek293 wild-type (WT) cells. In order to eliminate the compounds that may have induced calcium release for non-specific activation, a counter-assay utilizing calcium flux on Hek293 WT cells was performed. The data were formulated in order to serve as a control for any calcium flux detection utilizing Hek293 cells with either GPCR overexpression or gene modification. The procurement of Hek293 WT cells from ATCC. Fluorescence intensity can be utilized to determine the activation of the compound in a calcium flux assay. As a counter control, this cell line was utilized to screen the Tox21 10K compound library.
# Assay Protocol Summary: Hek293 cells were dispensed at 1500cells/4uL/well in 1536-well black wall/clear bottom plates using a multidrop dispenser. After the assay plates were incubated at a 37 C/5% CO2 incubator for 18 hours, 4 uL of Calcium Dye Solution was added to each well. The plates were incubated at 37 C for 1 hour. For agonist mode, 23 nL of compounds dissolved in DMSO, positive control (ATP) or DMSO only was transferred to the assay plate by a pin tool station. The fluorescence intensity in the plates was measured using FDSS 7000EX kinetic plate reader with a filter set of Ex/Em=480/540 for 3 min at 1 sec intervals. Each test compound was measured at 15 concentrations and in triplicates.
SMILES,Potency,activation
C=C1CC[C@H](O)CC1=C/C=C1\CCC[C@]2(C)[C@@H]([C@H](C)/C=C/[C@H](C)C(C)C)CC[C@@H]12,inactive,
CC(=O)/C(C)=C/C1C(C)=CCCC1(C)C (stereo not given),inactive,
C#C[C@]1(OC(C)=O)CC[C@H]2[C@@H]3CCC4=C/C(=N/O)CC[C@@H]4[C@H]3CC[C@@]21CC,inactive,
Cc1cc(C)c(C)c(C)c1,inactive,
CC1=NN(c2ccc(S(=O)(=O)O)cc2)C(=O)C1N=Nc1ccccc1 (stereo not given),inactive,
CC1=C(/C=C/C(C)=C/C=C/C(C)=C/C=O)C(C)(C)CCC1,inactive,
COC(Cc1ccccc1)OC,inactive,
CN[C@@H]1[C@@H](O)[C@@H](O[C@@H]2[C@H](O)[C@H](O[C@H]3OC(CN)=CC[C@H]3N)[C@@H](N)C[C@H]2N)OCC1(C)O (stereo not given in full),inactive,
CC(C)COC(=O)CCCCC(=O)OCC(C)C,inactive,
CC/C(=C(/c1ccc(O)cc1)c1ccc(OCCN(C)C)cc1)c1ccccc1,inactive,
COC(OC)(C(=O)c1ccccc1)c1ccccc1,inactive,
CCCCCCCCS(=O)(=O)O,inactive,
COc1ccc(/C=C/c2cc(OC)cc(=O)o2)cc1,inactive,
CC1CCCNC1 (stereo not given),inactive,
COc1nc(C)nc(Cl)c1NC1=NCCN1,inactive,
CCCC(C)C(=O)O (stereo not given),inactive,
CCC(=O)C1CC(C(C)C)CC=C1C (stereo not given),inactive,
COc1cc(NC(C)CCCN)c2ncccc2c1 (stereo not given),inactive,
CN(C)[C@@H]1C(=O)C(C(N)=O)=C(O)[C@@]2(O)C(=O)C3=C(O)c4c(O)ccc(Cl)c4[C@@H](O)[C@H]3C[C@@H]12,inactive,
Cc1ccc(-c2ncc(Cl)cc2-c2ccc(S(C)(=O)=O)cc2)cn1,inactive,

SMILES,Potency,activation
CCCCCCC#CC(=O)OC,inactive,
CC(=O)C(=O)CC(C)C,inactive,
CO[C@H]1C=CO[C@@]2(C)Oc3c(C)c(O)c4c(O)c(c5c(c4c3C2=O)=NC2(CCN(CC(C)C)CC2)N=5)NC(=O)/C(C)=C\C=C/[C@H](C)[C@H](O)[C@@H](C)[C@@H](O)[C@@H](C)[C@H](OC(C)=O)[C@@H]1C,inactive,
CCCCCCCCCCCCCCCCN(C)C,,-0.794% [at 5.23 µM]
SC1CCCC1,inactive,
CC(C)CCC(=O)CCC(C)C,inactive,
CCCCCCCCC(=O)OCC(C)OC(=O)CCCCCCCC (stereo not given),inactive,
CC(=O)NC1(c2cccc(F)c2)CCN(CC[C@@]2(c3ccc(Cl)c(Cl)c3)CN(c3ccccc3)C(=O)CO2)CC1,inactive,
N#Cc1ccccc1O,inactive,
Cc1ccccc1S,inactive,
CC(C)c1cccc(C(C)C)c1NC(=O)NS(=O)(=O)c1cc(C(C)(C)O)co1,inactive,
CCCCCCCCCCCCSCCOCCO,inactive,
CC1(C)CC(=O)CC(C)(C)N1,inactive,
O=C1CCCC(=O)O1,inactive,
CC(C)C1CCC(C(=O)N[C@H](Cc2ccccc2)C(=O)O)CC1 (stereo not given in full),inactive,
O=Cc1ccccc1Cl,inactive,
CCC(C)Nc1ccc(NC(C)CC)cc1 (stereo not given),inactive,
CCC(C)(CCC(C)C)C(=O)[O-].CCC(C)(CCC(C)C)C(=O)[O-].[Zn+2] (stereo not given),inactive,
Cc1[nH]nc2c1N=C(c1ccccc1Cl)c1cc([N+](=O)[O-])ccc1N2,inactive,
C=C(C)c1cccc(C(=C)C)c1,inactive,
